# Laboratory results: PubChem BioAssay AID1850 (Southern Research Specialized Biocontainment Screening …, 2009)
# Values joined by “and” are separate entries in the source; they are usually repeats but may differ in a detail not shown here. Equal values may be shown once. Out of some 310,000 compounds screened, about 1,000 (0.32%) were called active. A selection follows. Results with a measured potency or affinity are listed apart. Values without a mark were called inactive. No rule for the calls is given here.
# Assay: PhoP regulon inhibitors, Salmonella typhi PhoP promoter GFP reporter, confirmatory (AID 1850);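 also: 0% = induced wells with vehicle and 100% = uninduced wells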
# Conditions: fluorescence, 4 h, at 50 µM, stronger effect = higher value
row,Compound,inhibition
1,CCOC(=O)c1ccccc1NC(=O)CSc1nc2ccccc2n1CC(=O)N1CCCC1,-7.2%
2,CN(C)c1ccc(/C=C/c2nc3ccccc3s2)cc1,-9.15%
3,Cc1nc2ccc(C(=O)Nc3ccc(N(C)C)cc3)cc2s1,-5.67%
4,CC(C)CNC(=O)C(=O)NCCCN1CCOCC1,3.18%
5,CCOc1ccc(N2C(=O)CC(NCCc3c[nH]c4ccccc34)C2=O)cc1 (configuration not stated),6.97%
6,CCOc1ccc(NC(=O)CSc2nc3ccccc3nc2N2CC(C)OC(C)C2)cc1 (configuration not stated),-3.96%
7,COc1ccc(CNC(=O)C2CCN(S(=O)(=O)c3ccc4c(c3)CC(C)N4C(C)=O)CC2)cc1 (configuration not stated),1.71%
8,Cc1ccc2nc(N(CCCN(C)C)C(=O)COc3ccc(Cl)cc3)sc2c1,6.88%
9,CN(C)CCCN(C(=O)COc1ccccc1)c1nc2ccc(F)cc2s1,-2.75%
10,Cc1ccc2nc(N(CCCN(C)C)C(=O)CCc3ccccc3)sc2c1,-4.72%
11,CN(C)CCCN(C(=O)COc1ccc(Cl)cc1)c1nc2ccc(F)cc2s1,14%
12,CN(C)CCCN(C(=O)COc1ccc(Cl)cc1)c1nc2c(F)cccc2s1,8.92%
13,CN(C)CCCN(C(=O)CCc1ccccc1)c1nc2ccc(Cl)cc2s1,0.73%
14,COc1cccc2sc(N(CCCN(C)C)C(=O)COc3ccc(Cl)cc3)nc12,-1.1%
15,CN(C)CCCN(C(=O)CCc1ccccc1)c1nc2ccc(F)cc2s1,1.04%
16,CCOc1ccc(Oc2cc(N)cc([N+](=O)[O-])c2)cc1,-14.2%
17,O=C(c1ccc(F)cc1F)N1CCN(c2n[nH]c(=O)[nH]c2=O)CC1,-2.71%
18,COC(=O)c1nnn(CC(=O)NC(=O)Nc2c(C)cccc2C)c1C(=O)OC,-3.97%
19,CCN(CC(=O)NCCc1ccc(Cl)cc1)Cc1nc2ccccc2c(=O)[nH]1,-9.11%
20,Cc1ccc(NC(=O)CN2C(=O)S/C(=C\c3ccc(OCC(=O)O)c(Br)c3)C2=O)cc1,-6.05%
21,CC1(C)OC(=O)C(=CNc2ncccn2)C(=O)O1,-4.83%

row,Compound,inhibition
1,CCSc1nnc(NC(=O)CSc2ncccn2)s1,-1.89%
2,Cc1ccc(N2CC(NC(=O)C3CC3)CC2=O)cc1 (configuration not stated),9.02%
3,Cn1c(N)c(C(=O)COC(=O)CN2C(=O)c3ccccc3C2=O)c(=O)n(C)c1=O,-5.68%
4,CCN1CCN(CCCNC(=O)CCCn2nc(C)c3sc4ccccc4c3c2=O)CC1,0.59%
5,Clc1ccc(Cl)c(OCCCCNCc2ccccc2)c1,13.1%
6,Cc1ccc(OCCOCCN(C)C)c(Cl)c1,2.62%
7,CCN(CC)CCOCCOc1ccc(Cl)c2ccccc12,1.79%
8,COCCNCCCOc1ccc(Br)cc1Cl,5.48%
9,Cc1cc(Br)ccc1OCCNCc1ccccc1,11.4%
10,CCOc1ccccc1OCCCNCc1ccccc1,-6.34%
11,COCCCNCCCOc1ccc(Cl)cc1Br,4.69%
12,Brc1ccccc1OCCNCc1ccccc1,11.4%
13,O=C(O)C1C2C=CC(C2)C1C(=O)NCCCN1CCCC1=O (configuration not stated),-1.57%
14,Cn1c(Cn2c(=O)sc3ccccc32)nnc1SCC(=O)N1CCCC1,0.97%
15,NS(=O)(=O)c1ccc(NCCCn2ccnc2)c([N+](=O)[O-])c1,9.73%
16,Cc1ccc(NC(=O)CCC(=O)NNC(=S)Nc2ccc(F)cc2F)cc1C,-6.55%
17,NNC(=O)C(=O)Nc1ccc(Cl)c(Cl)c1,-4.15%
18,Cc1ccc(NC(=O)CSCC#N)cc1Cl,-2.58%
19,CC(=O)NC1C(=O)N=C(SCC(=O)Nc2cccc(Cl)c2)NC1=O (configuration not stated),11.8%
20,Cc1ccc(Cl)cc1NC(=O)CSC(N)=O,-1.36%
21,O=C(CSC1=NC(=O)C(c2ccccc2)C(=O)N1)Nc1ccccc1Cl (configuration not stated),7.4%

row,Compound,inhibition
1,COc1cccc(NC(=O)CSC(N)=O)c1,-6.88%
2,NCCc1nnc(SCC(=O)Nc2cccc(Cl)c2)o1,5.27%
3,O=C(CCC(=O)N1CCCC1)Nc1ccc(Cl)c(Cl)c1,-7.42%
4,O=C(CSc1ccccn1)N1CCCC(Nc2ccc(F)c(F)c2)C1 (configuration not stated),-15.8%
5,CC(C)(C)OC(=O)NCc1ccc(CNC(=O)c2[nH]cnc2C(=O)N[C@@H](Cc2ccccc2)C(=O)OC(C)(C)C)cc1,-19.7%
6,COc1ccc(CCC(=O)NNC(=O)Nc2cccc(Cl)c2)cc1,-3.45%
7,Cc1cc(C(=O)Nc2cccnc2)no1,-7.65%
8,N#CCSc1nc(-c2ccccc2)c2cc(Cl)ccc2n1,-0.85%
9,COCCCn1c(=O)c2ccccc2n(Cc2cc(C(=O)OC)ccc2OC)c1=O,5.08%
10,CCOC(=O)CC1C(=O)NCCN1C(=O)c1cccc(OC)c1 (configuration not stated),-7.55%
11,COCCn1nnnc1C(c1ccc(OC)c(OC)c1)N1CCN(c2nc3ccccc3s2)CC1 (configuration not stated),-9.37%
12,COc1ccccc1N1CCN(S(=O)(=O)CCNC(=O)C2CCCCC2)CC1,-2.35%
13,CCOc1ccc(NC(=O)CSC(N)=O)cc1,-9.69%
14,N#CCSCC(=O)Nc1ccc(Cl)cc1,6.54%
15,O=C(N/N=C\c1ccc(O)c([N+](=O)[O-])c1)c1ccccc1-n1cccc1,-6.79%
16,COc1ccc(N(CN2C(=O)c3ccccc3C2=O)C(=O)COc2ccc(Cl)cc2Cl)cc1,-5.69%
17,CN(C)CCCN1c2ccccc2Sc2ccc(Cl)cc21,9.15%
18,CN(C)CCCN1c2ccccc2CCc2ccccc21,8.39% and 6.67%
19,CCNS(=O)(=O)c1ccc(NC(=O)c2ccc(Cn3cc(Br)cn3)o2)cc1,-4.21%
20,O=C(CCn1nc(-c2ccccc2)c2ccccc2c1=O)N1CCN(c2ccccc2)CC1,6.41%
